Results from the supplement of paper PMC10646978.
± gives the standard deviation.

Tests used:
Details in all cases: modulator concentration 10 µM
[1] = system: RAW-Dual (murine macrophage reporter line); assay: NF-kB reporter (SEAP) activity fold change vs agonist alone; higher = enhanced NF-kB activity
Summary of the method: (§1)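 RAW-Dual murine macrophage reporter cells were seeded at 50 000 per well in 384-well plates and pre-incubated 1 hour at 37 °C with compound pin-transferred to 10 μM final. After 1 hour, a PRR agonist was added and cells incubated overnight. Supernatant NF-κB (SEAP, QUANTI-Blue, 620 nm absorbance) and IRF (Lucia luciferase, QUANTI-Luc, luminescence) signals were divided by the mean agonist-only control on the same plate to give fold change. Two replicate plates were averaged, with errors by propagation.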

[2] = system: RAW-Dual (murine macrophage reporter line); assay: IRF reporter (Lucia luciferase) activity fold change vs agonist alone; higher = enhanced IRF activity
Summary of the method: as §1

[3] = system: RAW-Dual (murine macrophage reporter line); assay: viability score (confluency relative to resting cells, overnight) (fraction); higher = more viable, active = viable (0.7 or more)
Summary of the method: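 Confluency was the readout: RAW-Dual macrophages were imaged with IncuCyte after an overnight exposure to compound at 10 μM final. IncuCyte software produced two masks over all imaged wells. The viability score expresses confluency against resting cells, and both masks had to exceed 70% of resting cells for a compound to meet the cutoff.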

[4] = agonist: CpG ODN 1826 0.5 ug/mL

| Structure (SMILES) | NF-kB reporter [1, 4] | NF-kB reporter ([1]; agonist: LPS 0.1 ug/mL) | NF-kB reporter ([1]; agonist: MPLA […]) | IRF reporter ([2]; agonist: 3'3'-cGAMP 10 ug/mL) | IRF reporter ([2]; agonist: LPS 0.1 ug/mL) | IRF reporter ([2]; agonist: MPLA […]) | viability score [3] |
| --- | --- | --- | --- | --- | --- | --- | --- |
| CCCn1c(C(O)(c2ccccc2)c2ccccc2)nc2ccccc21 | 0.514 ± 0.034 | 1.07 ± 0.082 | 0.736 ± 0.05 | 1.3 ± 0.08 | 1.1 ± 0.086 | 1.04 ± 0.19 | 0.888 (active) |
| O=C(CCCn1nc(-c2ccc(F)cc2)ccc1=O)Nc1cc(Cl)ccc1Cl | 1.01 ± 0.16 | 1.06 ± 0.091 | 0.989 ± 0.11 | 1.06 ± 0.066 | 1.03 ± 0.076 | 1.11 ± 0.18 | 1.02 (active) |
| CCN(CCCc1ccccc1)CCCc1ccccc1.O=C(O)CC(O)(CC(=O)O)C(=O)O | 1.32 ± 0.057 | 1.4 ± 0.11 | 2.08 ± 0.29 | 0.265 ± 0.014 | 0.448 ± 0.079 | 0.468 ± 0.11 | 0.991 (active) |
| Cc1ccccc1C(=O)N1CC(S(=O)(=O)CC(C)C)C1 | 0.961 ± 0.082 | 0.907 ± 0.076 | 0.854 ± 0.052 | 1.04 ± 0.071 | 1.04 ± 0.13 | 0.899 ± 0.38 | 1.02 (active) |
| Cc1cc(=O)n2c(-c3cccc(NC(=O)c4ccc(C(F)(F)F)cc4)c3)csc2n1 | 0.824 ± 0.044 | 1.12 ± 0.09 | 1.68 ± 0.46 | 0.731 ± 0.035 | 1.28 ± 0.21 | 1.5 ± 0.44 | 0.99 (active) |
| c1ccc2[nH]c(-c3cscn3)nc2c1 | 1.14 ± 0.16 | 1.16 ± 0.21 | 0.915 ± 0.055 | 0.81 ± 0.037 | 1.17 ± 0.17 | 1.04 ± 0.13 | 0.995 (active) |
| CCOc1ccc(C=c2sc3nc4ccccc4n3c2=O)cc1Cl | 1.07 ± 0.064 | 1.02 ± 0.095 | 0.979 ± 0.031 | 1.01 ± 0.036 | 1.06 ± 0.051 | 0.974 ± 0.094 | 0.998 (active) |
| O=C(O)CCn1c2c(c3ccccc31)C[C@H](NS(=O)(=O)c1ccc(F)cc1)CC2 | 1.13 ± 0.27 | 0.94 ± 0.061 | 0.947 ± 0.06 | 0.879 ± 0.072 | 1.2 ± 0.29 | 1.1 ± 0.12 | 1 (active) |
| CC1CN(Cc2ccccn2)CCC1=O (centres undefined) | 0.988 ± 0.11 | 0.993 ± 0.064 | 1.03 ± 0.062 | 0.978 ± 0.027 | 1.58 ± 0.23 | 1.17 ± 0.12 | 1.01 (active) |
| CNCC[C@@H](Oc1ccccc1C)c1ccccc1.Cl | 0.744 ± 0.079 | 0.996 ± 0.05 | 1.26 ± 0.085 | 1.02 ± 0.11 | 0.95 ± 0.041 | 0.792 ± 0.16 | 0.958 (active) |
| CC(O)(CNC(=O)NCc1ccc(F)cc1)c1ccc(-c2ccccc2)cc1 (centres undefined) | 0.998 ± 0.053 | 1.14 ± 0.12 | 0.873 ± 0.077 | 1.08 ± 0.056 | 1.32 ± 0.1 | 1.62 ± 0.14 | 0.966 (active) |
| CC(C)=CCCC(C)=CC=NNC(=S)Nc1ccc(C)cc1 | 0.855 ± 0.049 | 1.12 ± 0.075 | 1.02 ± 0.065 | 0.256 ± 0.019 | 1.55 ± 0.19 | 1.5 ± 0.18 | 0.997 (active) |
| CN1C(=O)OC(C)(C)C1=O | 1.01 ± 0.12 | 1.09 ± 0.075 | 1.05 ± 0.03 | 1.04 ± 0.17 | 1.01 ± 0.14 | 0.957 ± 0.22 | 1 (active) |
| COc1cc(C=NN2C(=O)c3cccc4cccc(c34)C2=O)cc(Br)c1OC | 1.02 ± 0.08 | 1.12 ± 0.062 | 0.967 ± 0.062 | 1.01 ± 0.032 | 1.51 ± 0.29 | 1.13 ± 0.17 | 1.01 (active) |
| Cc1cc2ncn(CC3CCN(C(=O)COc4ccc(F)cc4)CC3)c2cc1C.O=C(O)C(=O)O | 0.724 ± 0.07 | 1.06 ± 0.1 | 0.931 ± 0.047 | 0.908 ± 0.064 | 0.916 ± 0.09 | 0.814 ± 0.26 | 1 (active) |
| O=C(NC1CC2CCC1C2)c1ccccc1Cl (centres undefined) | 0.725 ± 0.064 | 0.801 ± 0.047 | 1.08 ± 0.099 | 0.983 ± 0.049 | 1.35 ± 0.12 | 1.51 ± 0.24 | 1.02 (active) |
| CC(O)C(=O)O.CN1CCN(c2ccc3nc(-c4c(N)c5c(F)cccc5[nH]c4=O)[nH]c3c2)CC1 | 0.167 ± 0.011 | 0.107 ± 0.0086 | 0.294 ± 0.019 | 2.41 ± 0.23 | 0.434 ± 0.076 | 0.506 ± 0.084 | 0.966 (active) |
| Cc1ccc(C(CNC(=O)Cc2cccc3ccccc23)N(C)C)cc1 (centres undefined) | 0.647 ± 0.033 | 1.13 ± 0.094 | 1.06 ± 0.048 | 0.899 ± 0.045 | 1.03 ± 0.12 | 1.23 ± 0.27 | 0.738 (active) |
| COC(=O)C1=C(C)NC(C)=C(C(=O)OCCN(C)Cc2ccccc2)C1c1cccc([N+](=O)[O-])c1.Cl (centres undefined) | 0.996 ± 0.055 | 0.91 ± 0.074 | 0.887 ± 0.047 | 1.1 ± 0.052 | 1.01 ± 0.16 | 0.988 ± 0.29 | 0.397 (inactive) |
| Cc1ccc(COc2ccc3c(C)c(C)c(=O)oc3c2C)cc1 | 0.785 ± 0.067 | 0.84 ± 0.043 | 1 ± 0.098 | 0.761 ± 0.041 | 1.32 ± 0.1 | 1.53 ± 0.13 | 0.984 (active) |
| O=C(NCCCn1ccc2cccnc21)c1nc2ccccc2s1 | 0.766 ± 0.19 | 1.04 ± 0.092 | 1.09 ± 0.07 | 0.813 ± 0.071 | 0.942 ± 0.22 | 1.02 ± 0.15 | 1 (active) |
| O=C1OCCN1C1CCN(C(=O)C2(c3ccc(F)cc3)CC2)C1 (centres undefined) | 0.862 ± 0.094 | 0.907 ± 0.16 | 1.06 ± 0.074 | 0.843 ± 0.15 | 1.28 ± 0.3 | 1.45 ± 0.51 | 0.951 (active) |
| O=Cc1cn(CCOc2ccc(Cl)cc2)c2ccccc12 | 1.45 ± 0.12 | 0.883 ± 0.07 | 1.62 ± 0.06 | 0.685 ± 0.057 | 0.773 ± 0.081 | 0.613 ± 0.12 | 0.93 (active) |
| CNC(=O)Cc1cn(Cc2ccccc2)c2ccccc12 | 0.809 ± 0.19 | 1.11 ± 0.12 | 1.11 ± 0.082 | 0.947 ± 0.038 | 0.977 ± 0.11 | 1.05 ± 0.12 | 0.999 (active) |
| Cn1c(=O)[nH]c(=O)c2c1nc(N1CCCCC1)n2CCC#N | 1.1 ± 0.07 | 1.09 ± 0.07 | 0.952 ± 0.071 | 0.945 ± 0.033 | 1.33 ± 0.093 | 1.1 ± 0.16 | 1 (active) |
| CCOc1ccccc1NC(=O)N1CCCC1CS(=O)(=O)c1ccccc1 (centres undefined) | 1.01 ± 0.062 | 1.15 ± 0.093 | 0.954 ± 0.046 | 1.09 ± 0.057 | 1.3 ± 0.087 | 1.14 ± 0.16 | 0.989 (active) |
| Cc1cc(OC2CN(C(=O)Cn3nnc4ccccc43)C2)cc(=O)n1C1CC1 | 1.14 ± 0.08 | 1.05 ± 0.11 | 1.02 ± 0.044 | 0.97 ± 0.044 | 0.99 ± 0.07 | 0.973 ± 0.15 | 0.997 (active) |
